For experiment [1], the system named is Plasmodium falciparum Sir2 (PF13_0152, Sir2A). The experiment can be described thus: Plasmodium falciparum Sir2A binding compounds – biochemical, small-molecule microarray, 635 nm fluorescence, primary screen (AID 1098).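 Also: score merges spot fluorescence intensity with its signal-to-noise ratio.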 To be noted: fluorescence 635 nm, higher = more signal.
Experiment [2] is described as follows: probe aDKK1 binding to arrayed compounds – biochemical, biotinylated probe, 635/667 nm fluorescence, primary screen (AID 1099).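 Also: score merges 667nm spot fluorescence with signal to noise across triplicate slides.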 The settings on record: small-molecule microarray, higher = more signal.
Experiment [3] can be described thus: probe aCHRDL2 binding to arrayed compounds – biochemical, biotinylated probe, 635/667 nm fluorescence, primary screen (AID 1100). The settings on record: small-molecule microarray, higher = more signal.
Experiment [4] can be described thus: change in splice reporter luminescence, either direction, cell-based, HEK293, spliceosome inhibition project, primary screen (AID 1101).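 Also: HEK293 cells carrying a splicing-competent luciferase reporter gene; test concentration not given here.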 The settings on record: HEK293 splicing luciferase reporter, 24 h, higher = more signal, called active from +8 up or from −8 down.
For experiment [5], the target named is Fibroblast growth factor 10 (Homo sapiens) (UniProt O15520). The experiment can be described thus: compounds binding fibroblast growth factor 10 – biochemical, small-molecule microarray, 635 nm fluorescence, primary screen (AID 1102). To be noted: FGF10 binding, fluorescence 635 nm, higher = more signal.
Chain of Fibroblast growth factor 10 (Homo sapiens) (O15520 whole entry, looked up): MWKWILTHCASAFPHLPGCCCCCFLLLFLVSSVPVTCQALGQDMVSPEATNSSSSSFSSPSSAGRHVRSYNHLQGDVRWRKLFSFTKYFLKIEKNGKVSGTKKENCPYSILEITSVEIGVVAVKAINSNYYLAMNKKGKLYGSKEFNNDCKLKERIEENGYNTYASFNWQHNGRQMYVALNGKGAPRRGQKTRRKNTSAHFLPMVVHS
For experiment [6], the system named is glycogen synthase kinase-3 (GSK3A per assay name; protocol says GSK3B). The experiment can be described thus: compounds binding glycogen synthase kinase-3 – biochemical, small-molecule microarray, 635 nm fluorescence, GSK3A, primary screen (AID 1103). Also: the record names both GSK3A and GSK3B. To be noted: fluorescence 635 nm, higher = more signal.
The target of experiment [7] is Epidermal growth factor receptor (Homo sapiens) (UniProt P00533). As to the kind of experiment: compounds binding epidermal growth factor receptor – biochemical, small-molecule microarray, 635 nm fluorescence, primary screen (AID 1104).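 Also: score merges 667 nm emission intensity with spot signal to noise over triplicate slides.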 The settings on record: EGFR binding, higher = more signal.
Chain of Epidermal growth factor receptor (Homo sapiens) (P00533 whole entry, looked up): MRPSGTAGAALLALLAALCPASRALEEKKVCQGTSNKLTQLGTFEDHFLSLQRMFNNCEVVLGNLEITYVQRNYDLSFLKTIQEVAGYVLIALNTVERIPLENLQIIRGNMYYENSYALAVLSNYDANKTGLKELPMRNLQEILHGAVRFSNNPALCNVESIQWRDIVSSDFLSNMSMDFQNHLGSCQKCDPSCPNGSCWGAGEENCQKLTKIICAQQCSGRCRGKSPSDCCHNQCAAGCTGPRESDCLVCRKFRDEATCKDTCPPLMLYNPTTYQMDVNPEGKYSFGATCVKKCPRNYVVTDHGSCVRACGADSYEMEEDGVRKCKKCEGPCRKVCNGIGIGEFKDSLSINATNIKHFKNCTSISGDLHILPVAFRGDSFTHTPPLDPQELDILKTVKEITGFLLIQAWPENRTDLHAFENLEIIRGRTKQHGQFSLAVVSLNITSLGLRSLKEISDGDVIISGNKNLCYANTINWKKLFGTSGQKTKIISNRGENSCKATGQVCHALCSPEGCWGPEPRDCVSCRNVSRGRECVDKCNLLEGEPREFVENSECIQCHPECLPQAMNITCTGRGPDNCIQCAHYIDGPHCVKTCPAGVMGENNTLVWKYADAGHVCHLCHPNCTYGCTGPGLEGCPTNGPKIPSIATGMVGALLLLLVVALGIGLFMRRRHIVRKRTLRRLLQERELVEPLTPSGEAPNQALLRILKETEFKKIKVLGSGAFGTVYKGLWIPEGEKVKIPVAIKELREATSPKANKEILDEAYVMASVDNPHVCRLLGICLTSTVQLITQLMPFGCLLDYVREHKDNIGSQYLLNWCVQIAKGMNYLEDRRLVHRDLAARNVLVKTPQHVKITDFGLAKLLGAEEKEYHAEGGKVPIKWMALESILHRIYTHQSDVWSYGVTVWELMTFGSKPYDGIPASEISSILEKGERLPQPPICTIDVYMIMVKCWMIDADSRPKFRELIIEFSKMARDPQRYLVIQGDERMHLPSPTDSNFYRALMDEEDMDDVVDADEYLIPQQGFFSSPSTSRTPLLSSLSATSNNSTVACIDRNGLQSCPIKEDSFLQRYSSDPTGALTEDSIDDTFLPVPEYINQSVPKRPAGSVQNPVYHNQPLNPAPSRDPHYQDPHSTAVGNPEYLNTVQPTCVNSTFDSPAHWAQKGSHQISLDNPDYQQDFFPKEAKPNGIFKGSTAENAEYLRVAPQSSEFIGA
For experiment [8], the target named is Follistatin-related protein 3 (Homo sapiens) (UniProt O95633). The experiment can be described thus: compounds binding follistatin-related protein 3 – biochemical, small-molecule microarray, 635 nm fluorescence, primary screen (AID 1105).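 Also: score merges emission near 667 nm and signal to noise per printed spot across three slides.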 The settings on record: FSTL3 binding, higher = more signal.
Chain of Follistatin-related protein 3 (Homo sapiens) (O95633 whole entry, looked up): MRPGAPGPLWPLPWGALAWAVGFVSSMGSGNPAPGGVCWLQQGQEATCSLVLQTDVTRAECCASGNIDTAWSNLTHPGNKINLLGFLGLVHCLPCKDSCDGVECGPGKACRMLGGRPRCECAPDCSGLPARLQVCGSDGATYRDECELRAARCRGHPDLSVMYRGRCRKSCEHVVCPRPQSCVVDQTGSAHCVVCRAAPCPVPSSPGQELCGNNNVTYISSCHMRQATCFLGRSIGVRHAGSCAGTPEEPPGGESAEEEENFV
Experiment [9] has as its target Dickkopf-related protein 1 (Homo sapiens) (UniProt O94907). The experiment can be described thus: small molecules binding DKK1 protein – biochemical, small-molecule microarray, 635 nm fluorescence scan, primary screen (AID 1106).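 Also: score merges emission near 667 nm with signal to noise over three replicate slides.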 The settings on record: higher = more signal.
Experiment [10] deals with Inhibin beta A chain (activin A). As to the kind of experiment: small molecules binding activin A – biochemical, small-molecule microarray, 635 nm fluorescence scan, primary screen (AID 1107).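 Also: mouse activin A protein probed at 4.33 µg/mL on printed slides; score merges bound-protein fluorescence near 667 nm with spot signal-to-noise.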 To be noted: INHBA, higher = more signal.
Experiment [11] has as its system Human papillomavirus type 1a protein E7 (residues 44-93). The experiment can be described thus: small molecules binding HPV E7 44-93 – biochemical, small-molecule microarray, residues 44-93, 635 nm fluorescence, primary screen (AID 1108).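 Also: E7 fragment applied at 1 µg/mL in TBST for 1 h at 4 C; score combines spot fluorescence with its signal to noise ratio.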 To be noted: fluorescence 635 nm, higher = more signal.
The nature of experiment [12]: hepatitis C replication reporter changes, two-sided – Huh7 cells, luciferase reporter, HCV replication inhibitor project, primary screen (AID 1109).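 Also: huh7 hepatoma cells harbouring a luciferase neomycin HCV replicon reporter; luciferase luminescence as measure of HCV replicon replication; test concentration not given here.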 To be noted: Huh7 HCV replicon luciferase reporter, 48 h; higher = more signal.
Experiment [13] deals with Left-right determination factor 2 (Homo sapiens) (UniProt O00292). The experiment can be described thus: small molecules binding LEFTY2 protein – biochemical, small-molecule microarray, 635 nm fluorescence scan, primary screen (AID 1110). To be noted: higher = more signal.
Chain of Left-right determination factor 2 (Homo sapiens) (O00292 whole entry, looked up): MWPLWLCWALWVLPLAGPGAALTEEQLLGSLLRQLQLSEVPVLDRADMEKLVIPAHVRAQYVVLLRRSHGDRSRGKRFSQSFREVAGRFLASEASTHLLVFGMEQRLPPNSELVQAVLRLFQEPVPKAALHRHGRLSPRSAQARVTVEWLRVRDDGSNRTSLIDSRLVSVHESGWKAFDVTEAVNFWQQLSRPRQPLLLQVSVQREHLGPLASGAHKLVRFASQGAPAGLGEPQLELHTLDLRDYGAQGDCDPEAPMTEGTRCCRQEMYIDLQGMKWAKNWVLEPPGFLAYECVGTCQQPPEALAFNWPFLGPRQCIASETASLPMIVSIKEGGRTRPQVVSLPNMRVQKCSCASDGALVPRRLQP
Experiment [14] deals with Calmodulin-1 (Homo sapiens) (UniProt P0DP23). As to the kind of experiment: small molecules binding calmodulin-1 with EGTA – biochemical, small-molecule microarray, Cy5-labelled CALM1, profiling panel (AID 1111).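 Also: labelled calmodulin applied in Tris saline Tween buffer holding calcium plus EGTA and DTT.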 To be noted: Cy5-CALM1 binding fluorescence, higher = more signal.
Experiment [15] shares this target. As to the kind of experiment: small molecules binding Ca-loaded calmodulin-1 – biochemical, small-molecule microarray, Cy5-labelled CALM1, plus calcium, artefact control for SMM control-protein annotation, profiling panel (AID 1112).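 Also: score merges spot fluorescence with signal to noise from triplicate slides.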 To be noted: Cy5-CALM1 binding fluorescence, higher = more signal.
Experiment [16] can be described thus: probe aWnt5a binding to arrayed compounds – biochemical, biotinylated probe, 635/667 nm fluorescence, primary screen (AID 1113).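 Also: score merges 667 nm fluorescence intensity with signal-to-noise per printed feature.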 The settings on record: small-molecule microarray, higher = more signal.
Experiment [17] is described as follows: probe aShh binding to arrayed compounds – biochemical, biotinylated probe, 635/667 nm fluorescence, primary screen (AID 1114).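 Also: probe is biotin-labelled aShh protein from a stem cell growth factor screen; measures binding of labelled protein to compounds printed on the slide; score merges feature fluorescence at 667 nm with signal-to-noise.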 The settings on record: small-molecule microarray, higher = more signal.
The nature of experiment [18]: probe aNog binding to arrayed compounds – biochemical, biotinylated probe, 635/667 nm fluorescence, primary screen (AID 1115).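 Also: probe is biotinylated aNog protein used at 0.15 µg/mL for 1 h at 4 C; z-score combines 667 nm fluorescence of each spot with its signal to noise.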 To be noted: small-molecule microarray, higher = more signal.
In experiment [19] the target is Torsin-1A-interacting protein 1 (Homo sapiens) (UniProt Q5JTV8). As to the kind of experiment: compound microarray binding of lysate hLAP1 – cell lysate, small-molecule microarray, COS7 lysate, 635/667 nm fluorescence, primary screen (AID 1116). The settings on record: 635 nm fluorescence, higher = more signal.
Chain of Torsin-1A-interacting protein 1 (Homo sapiens) (Q5JTV8 whole entry, looked up): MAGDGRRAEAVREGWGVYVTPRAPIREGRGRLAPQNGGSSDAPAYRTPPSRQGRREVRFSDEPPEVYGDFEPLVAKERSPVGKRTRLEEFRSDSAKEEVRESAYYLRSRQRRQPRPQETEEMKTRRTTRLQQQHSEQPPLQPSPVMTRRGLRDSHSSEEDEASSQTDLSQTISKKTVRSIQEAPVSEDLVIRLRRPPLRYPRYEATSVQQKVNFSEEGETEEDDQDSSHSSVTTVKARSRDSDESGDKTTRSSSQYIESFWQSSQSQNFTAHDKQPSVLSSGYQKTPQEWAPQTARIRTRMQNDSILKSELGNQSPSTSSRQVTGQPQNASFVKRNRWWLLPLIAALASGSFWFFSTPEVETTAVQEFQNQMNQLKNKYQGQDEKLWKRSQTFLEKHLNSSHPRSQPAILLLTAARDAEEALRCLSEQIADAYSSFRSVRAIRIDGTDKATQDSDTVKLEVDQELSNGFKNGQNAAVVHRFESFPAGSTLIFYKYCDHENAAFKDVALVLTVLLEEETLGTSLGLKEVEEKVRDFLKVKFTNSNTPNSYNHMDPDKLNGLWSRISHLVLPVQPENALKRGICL
Experiment [20] deals with Alpha-bungarotoxin (Bungarus multicinctus) (UniProt P60615). The experiment can be described thus: compounds binding labelled alpha-BTX control protein – biochemical, small-molecule microarray, Alexa647 label, 635/667 nm fluorescence, artefact control for SMM control protein annotation, profiling panel (AID 1117). The settings on record: alpha-BTX-A647 binding fluorescence, higher = more signal.
Chain of Alpha-bungarotoxin (Bungarus multicinctus) (P60615 whole entry, looked up): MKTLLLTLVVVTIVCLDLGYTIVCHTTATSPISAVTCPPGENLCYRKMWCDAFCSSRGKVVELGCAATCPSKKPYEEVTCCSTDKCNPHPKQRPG

Activity calls are given as the source filed them.

Chain of Dickkopf-related protein 1 (Homo sapiens) (O94907 whole entry, looked up): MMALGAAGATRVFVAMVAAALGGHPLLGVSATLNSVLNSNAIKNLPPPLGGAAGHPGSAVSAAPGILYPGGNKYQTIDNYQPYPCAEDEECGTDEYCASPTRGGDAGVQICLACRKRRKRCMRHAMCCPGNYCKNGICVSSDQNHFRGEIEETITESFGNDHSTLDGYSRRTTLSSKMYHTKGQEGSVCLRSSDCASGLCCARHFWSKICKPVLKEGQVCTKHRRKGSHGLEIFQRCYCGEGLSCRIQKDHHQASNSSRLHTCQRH

For `O=C1[C@@H]2[C@@H](CC(COc3ccccc3)=C3[C@@H](CCc4ccccc4)OB(O)C[C@@H]32)C(=O)N1Cc1ccccc1`, the composite z-score in experiment [1] was 0.393; in experiment [2], -0.185; in experiment [3], -0.23; in [5] it was 0.747; in experiment [6], 0.081; in [7], 0.292. Moreover, the composite z-score is 0.163 in experiment [8]; 0.147 in experiment [9]; 0.343 in [10]; -0.458 in experiment [11]; 0.222 in [13]; 0.0454 in [14]. Further, the composite z-score in [15] was 0.171; in experiment [16], -0.124; in [17], -0.0011; in [18], -0.465; in [19], -0.0169; in [20], -0.0025. The figures for the z-score in experiment [4] and in experiment [12] were -0.74 (inactive) and -1.36, respectively.

Consider `C=C[C@H](C)[C@H](OC(=O)Nc1ccc(OC)cc1)c1ccc(OCCO)cc1`, for which the composite z-score in experiment [1] was 0.515; in experiment [2] it was -0.115; in experiment [3] it was 0.931; in experiment [5], -1.12; in experiment [6], -0.78; in experiment [7], -2.13. In addition, the composite z-score in [8] was -0.844; in experiment [9], -1.28; in experiment [10], -0.801; in experiment [11], -0.562; in [13] it was -2.08; in experiment [14], -1.39. For the same molecule, the composite z-score in experiment [15] was -0.0296; in experiment [16], -0.222; in [17] it was -0.0553; in [18], -0.142; in experiment [19], -0.18; in experiment [20], -1.79. Moreover, the z-score in experiment [4] was -0.921 (inactive); in experiment [12], 0.0055.

Turning to `CCOC(=O)C1=C[C@@H](c2ccccc2)N(S(=O)(=O)c2ccc(C)cc2)[C@H]1c1ccccc1`, the composite z-score in [1] is 0.394; in [2], 0.0612; in experiment [3], 0.753; in [5] it was -0.0005; in experiment [6] it was -0.193; in experiment [7], 0.0794. Besides, the composite z-score in experiment [8] is -0.0021; in experiment [9], -0.399; in [10], 1.46; in [11], 0.0627; in experiment [13], -0.063; in experiment [14], 0.997. Moreover, the composite z-score in experiment [15] was 0.209; in experiment [16] it was -0.124; in experiment [17] it was -0.138; in experiment [18], 1.13; in experiment [19], -0.109; in experiment [20], 0.291. Besides, the z-score was -0.924 (inactive) in [4] and 0.235 in experiment [12].

As for `C=CCC(OC(C)=O)[C@@H]1[C@@H](N(Cc2ccc(-c3cccc(C(F)(F)F)c3)o2)C(=O)c2ccc(C)cc2)c2cc(OCCCO)ccc2N1C(=O)Cc1ccc(OC)cc1` (stereo not given in full), the composite z-score in experiment [1] was 1.1; in experiment [2], -0.145; in experiment [3], -0.0583; in [5], -0.0938; in experiment [6], -0.808; in experiment [7], -0.0424. The composite z-score was 0.345 in experiment [8]; 0.0682 in experiment [9]; 0.975 in experiment [10]; -0.918 in [11]; -0.115 in experiment [13]; -0.697 in experiment [14]. Further, the composite z-score in experiment [15] was -1.06; in experiment [16], 0.0327; in [17], -0.439; in experiment [18], -0.565; in [19], 0.163; in experiment [20], -0.056. Also, the z-score in experiment [4] was -0.0858 (inactive); in experiment [12], -0.466.

On to `COC(=O)[C@@]1(Cc2ccc(OC)cc2)[C@H]2c3cc(C(=O)N4CCCC4)n(Cc4ccc(OC(F)(F)F)cc4)c3C[C@H]2CN1C(=O)c1ccccc1`, for which the composite z-score in experiment [1] is 0.858; in experiment [2], 1.15; in experiment [3], 1.1; in [5] it was 0.717; in experiment [6], -0.5; in [7], -0.0407. In addition, the composite z-score in [8] is 0.598; in experiment [9], -0.414; in [10] it was 0.891; in experiment [11] it was -0.0023; in experiment [13], -0.251; in experiment [14], 1.72. In addition, the composite z-score in experiment [15] was 1.13; in [16], 0.402; in experiment [17], 0.358; in [18], 1.65; in experiment [19], -0.401; in experiment [20] it was 1.25. Further, the z-score in experiment [4] was -0.886 (inactive); in experiment [12] it was -2.48.

(Values after PubChem BioAssay.)
